Here are results for 93 compounds from PubChem BioAssay AID651699 (Sanford-Burnham Center for Chemical Genomics, 2012).

Structures are written as SMILES. About 2,100 (0.58%) of roughly 360,000 compounds were called active. Cut-off read from the data, not from the text of the source: active = inhibition above about 36%; inactive = the rest. Shown is part of a subset that was picked to be rich in actives.

The target of this test is NEDD8-conjugating enzyme Ubc12 (Homo sapiens) + NEDD8-activating enzyme E1 regulatory subunit (Homo sapiens) (UniProt P61081+Q13564). Description: NEDD8 transfer onto cullin, blockade – biochemical, TR-FRET, uHTS, NAE and Ubc12, primary screen (AID 651699). Conditions: TR-FRET cullin neddylation, at 25 µM, stronger effect = higher value. For orientation: TR-FRET usually uses a lanthanide donor and a delayed reading to cut background.
NEDD8-conjugating enzyme Ubc12 (Homo sapiens) + NEDD8-activating enzyme E1 regulatory subunit (Homo sapiens), sequence (P61081 whole entry, looked up): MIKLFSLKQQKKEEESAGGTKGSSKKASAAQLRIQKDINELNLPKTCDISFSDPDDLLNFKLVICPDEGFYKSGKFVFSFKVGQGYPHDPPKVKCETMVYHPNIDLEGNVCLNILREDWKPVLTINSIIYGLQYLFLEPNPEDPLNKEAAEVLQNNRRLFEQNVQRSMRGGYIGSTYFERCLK
NEDD8-conjugating enzyme Ubc12 (Homo sapiens) + NEDD8-activating enzyme E1 regulatory subunit (Homo sapiens), sequence (Q13564 whole entry, looked up): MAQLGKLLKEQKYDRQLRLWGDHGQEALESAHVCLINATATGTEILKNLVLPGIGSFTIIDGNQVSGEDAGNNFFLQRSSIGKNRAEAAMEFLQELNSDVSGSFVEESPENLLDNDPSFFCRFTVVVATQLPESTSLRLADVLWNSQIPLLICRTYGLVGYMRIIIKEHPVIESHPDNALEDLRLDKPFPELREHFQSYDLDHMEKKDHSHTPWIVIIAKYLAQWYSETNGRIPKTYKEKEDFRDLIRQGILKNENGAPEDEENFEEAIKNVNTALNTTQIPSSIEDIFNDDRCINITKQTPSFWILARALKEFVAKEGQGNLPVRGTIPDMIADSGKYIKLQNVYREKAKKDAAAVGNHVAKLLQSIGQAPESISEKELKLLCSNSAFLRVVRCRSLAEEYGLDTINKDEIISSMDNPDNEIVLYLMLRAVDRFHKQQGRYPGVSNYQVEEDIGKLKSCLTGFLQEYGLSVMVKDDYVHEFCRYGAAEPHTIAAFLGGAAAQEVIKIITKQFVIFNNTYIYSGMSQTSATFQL
Usually inhibition stands for the relative decrease from the control value, in per cent. Regarding `CCC(CC)C(=O)N1CC(=O)Nc2ccc(Br)cc2C1c1ccccc1` (stereo not drawn), the inhibition was -1.94% (inactive).

As for `C=CCOC(=O)C1=C(C)N=C2SCCC(=O)N2C1/C=C/c1ccccc1OC` (stereo not drawn), the inhibition is -7.53% (inactive).

Take `COc1ccc(Br)cc1/C=N/Nc1ccc(S(=O)(=O)Nc2ccccc2C(=O)O)cc1[N+](=O)[O-]`: the inhibition was -8.62% (inactive).

`Cc1cc(/C=C2/C(=N)N3C(=NC2=O)SN=C3S(C)(=O)=O)c(C)n1-c1ccccc1`: the inhibition was 44.8% (active).

On to `CCOc1ccc(NC(=O)CN(C)C(=O)Cc2sc(C)nc2-c2ccc(F)cc2)cc1OCC`, for which the inhibition is -1.44% (inactive).

Regarding `COc1cccc(C2c3[nH]c4ccccc4c3CCN2Cc2cccc(C)n2)c1` (stereo not drawn), the inhibition was 48.7% (active).

In the case of `Cc1nc2ccc(S(=O)(=O)NC(C(=O)N3CCCCCC3)C(C)C)cc2s1` (stereo not drawn), the inhibition was 1.31% (inactive).

In the case of `O=C(CN1CCN(C2CCS(=O)(=O)C2)CC1)N1N=C(c2ccc(Cl)cc2)CC1c1ccco1` (stereo not drawn), the inhibition was 3.58% (inactive).

Turning to `N/C(Cc1ccc([N+](=O)[O-])cc1)=N\OC(=O)C1CCCCC1`, the inhibition is -35.6% (inactive).

Regarding `COC(=O)c1noc(C)c1-c1ccnn1C(=O)c1ccc(Cl)cc1`, the inhibition is -11.9% (inactive).

With `CCN(CC(=O)NCc1cccs1)c1nnnn1-c1ccccc1`, the inhibition was 0.19% (inactive).

Regarding `O=C(COc1ccccc1Cl)N1N=C(c2cccs2)CC1c1ccco1` (stereo not drawn), the inhibition is 39.1% (active).

For the compound `CCN(CC(=O)Nc1c(F)cccc1F)C(=O)c1ccc(-c2ccccc2)cc1`, the inhibition is 4.05% (inactive).

For the compound `O=C(c1ccc(Cl)cc1)N1N=C(c2ccccn2)CC1(O)C(F)(F)F` (stereo not drawn), the inhibition is 46% (active).

`COc1ccccc1N1CCN(C(=O)C(=O)N/N=C/c2ccccc2F)CC1`: the inhibition was -4.11% (inactive).

On to `CCOc1ccc(NC(=O)c2ccc(CSc3nnnn3C)cc2)cc1`, for which the inhibition was 1.1% (inactive).

Turning to `COC(=O)c1sc(-c2ccc(C(C)(C)C)cc2)cc1NC(=O)/C=C/C(=O)O`, the inhibition was -17% (inactive).

Regarding `COc1ccc(CN(CC(=O)NC2CCCC2)C(=O)CCC(=O)Nc2cc(C)on2)cc1`, the inhibition was 6.41% (inactive).

As to `O=C(OCCOCn1cc(Br)c(=O)[nH]c1=O)c1ccccc1`, the inhibition is 1.74% (inactive).

Turning to `CCN(c1ccccc1)S(=O)(=O)c1ccc(OCC(=O)N2CCCC2)cc1`, the inhibition was -24.7% (inactive).

As to `CCOc1ccc2[nH]c(=O)c(CN(Cc3nnnn3Cc3ccccc3)CC3CCCO3)cc2c1` (stereo not drawn), the inhibition is 48% (active).

With `CN(C)c1ccc(/C=N/Nc2cc(N3CCOCC3)nc(N3CCOCC3)n2)cc1`, the inhibition was 53.4% (active).

On to `O=C(CN1C(=O)CC(c2ccccc2)=Nc2ccccc21)NC1CCCCC1`, for which the inhibition was -13.9% (inactive).

`COc1ccc(CNC(=O)[C@@H]2CC=C[C@@H]3CCN(C4CC4)C(=O)[C@@H]32)cc1`: the inhibition was 4.74% (inactive).

On to `COC(=O)Cn1c(=NC(=O)CSCC(=O)Nc2cc(C)on2)sc2ccccc21`, for which the inhibition is 6.58% (inactive).

On to `Cc1ccc(C2=NN(C(=O)COc3ncnc4ccccc34)C(c3ccco3)C2)cc1` (stereo not drawn), for which the inhibition was -119% (inactive).

In the case of `O=S(=O)(NCCCN1CCOCC1)c1ccc(F)c(Cl)c1`, the inhibition is -7.79% (inactive).

In the case of `CC(=O)Nc1cc(-c2ccc(N3CCN(C)CC3)cc2)cn2c(-c3cccc(C(=O)N(C)C)c3)cnc12`, the inhibition is 0.78% (inactive).

Take `CC(C)CN(C(=O)COC(=O)c1ccc(Cl)c(N)c1)c1c(N)n(Cc2ccccc2)c(=O)[nH]c1=O`: the inhibition is 30.6% (inactive).

Turning to `O=C(/C=C/c1cn(-c2ccccc2)nc1-c1ccc2c(c1)OCCO2)NCCCN1CCOCC1`, the inhibition was 46.4% (active).

In the case of `COc1ccc2c(c1OC)C(=O)N(c1ccc(O)cc1)C2`, the inhibition is 14.7% (inactive).

In the case of `COc1cc(C2NC(=O)NC(c3ccccc3)=C2C(C)=O)c(Br)cc1OCC(N)=O` (stereo not drawn), the inhibition was 9.92% (inactive).

For the compound `O=C(c1cc(-c2ccco2)nc2ccccc12)N(Cc1nnc(-c2ccc(Cl)cc2)o1)C1CC1`, the inhibition is 38.9% (active).

Take `COc1cccc(NC(=O)CN(C)C(=O)c2cc(Cl)nc3ccccc23)c1`: the inhibition was -0.49% (inactive).

For `COCCNC(=O)CN(Cc1ccco1)C(=O)CCC(=O)Nc1nccs1`, the inhibition is 0.84% (inactive).

As to `Cc1cc(C)c2[nH]c(=O)c(CN(Cc3ccccc3)C(=S)NCCCN(C)C)cc2c1`, the inhibition was 2.15% (inactive).

Turning to `Cc1cc(C)c(-c2c(O)c3ccccc3n(C)c2=O)c(C)c1`, the inhibition was 43.4% (active).

Consider `COc1ccc2[nH]c(C(=O)N/N=C/c3cc(OC)c(OC)c(OC)c3)cc2c1`, for which the inhibition is 59.3% (active).

In the case of `O=C(O)c1ccc2c(=O)n3c(nc2c1)/C(=C/c1ccc(OC(F)F)cc1OC(F)F)CC3`, the inhibition is 41% (active).

Turning to `COc1cc(C2/C(=C(\O)c3ccc4c(c3)CC(C)O4)C(=O)C(=O)N2c2nnc(C)s2)cc(OC)c1OC` (stereo not drawn), the inhibition is -20.5% (inactive).

`COc1ccc(N(CC(=O)N/N=C/c2cccc3c2OCCO3)S(=O)(=O)c2ccc(NC(C)=O)cc2)cc1`: the inhibition was 38.9% (active).

As for `Cc1cnc(CN(C)C(=O)C2CCC(=O)N(CCc3cccc(F)c3)C2)[nH]1` (stereo not drawn), the inhibition was -3.06% (inactive).

Take `Cc1ccc(S(=O)(=O)NCCc2nnc3ccc(SCc4cccnc4)nn23)cc1`: the inhibition is -3.01% (inactive).

For `C=CCn1c(COc2ccccc2C)nnc1SCC(=O)O`, the inhibition was -1.87% (inactive).

With `O=C(NCc1cccc(Cl)c1)C1CCC(=O)N(C2CC2)C1` (stereo not drawn), the inhibition is -4.68% (inactive).

`O=C(CN1CCN(C(=O)C2CCCO2)CC1)Nc1c(Cl)cccc1Cl` (stereo not drawn): the inhibition is 10.6% (inactive).

In the case of `COc1ccc(NC(=O)C2=NNC(=O)CC2)cc1S(=O)(=O)N1CCCCC1`, the inhibition was -1.74% (inactive).

Take `COc1ccc(Cl)cc1NC(=O)CN(C)C(=O)c1cn(-c2ccccc2)nc1-c1cccs1`: the inhibition is -140% (inactive).

`Cc1ccc(C(CNC(=O)Nc2cccc(C)c2)N2CCN(C)CC2)cc1` (stereo not drawn): the inhibition is -3.56% (inactive).

For `Cc1ccc(C2CC(c3cccc(NS(C)(=O)=O)c3)=NN2S(C)(=O)=O)cc1` (stereo not drawn), the inhibition is 7.24% (inactive).

As for `CCOCCCNC(=O)C(NC(=O)CNC(=O)c1ccccc1)c1ccc(OC)cc1` (stereo not drawn), the inhibition was 0.37% (inactive).

Take `COc1ccc2oc(C(=O)N(CC(C)C)C3CCS(=O)(=O)C3)c(C)c2c1` (stereo not drawn): the inhibition was 2.83% (inactive).

As to `Fc1ccccc1/C=N/Nc1cc(N2CCCCC2)ncn1`, the inhibition is 9.65% (inactive).

With `CC(=O)NCCc1ccc(S(=O)(=O)Nc2ccc(C)c(S(=O)(=O)N3CCOCC3)c2)cc1`, the inhibition is 0.16% (inactive).

In the case of `O=C(CCN1C(=O)c2ccccc2C1=O)C1=NN[C@@H]2C(=O)N(c3ccc(F)cc3)C(=O)[C@H]12`, the inhibition is -15% (inactive).

Regarding `CCOC(=O)[C@]12CCC=C1N(Cc1ccco1)C(=O)[C@H](CC(=O)NCc1cccc(C(F)(F)F)c1)C2`, the inhibition was 5.67% (inactive).

For `Cc1cc(C(=O)OCC(=O)Nc2nnc(C(C)C)s2)c2ccccc2n1`, the inhibition was -11.2% (inactive).

Turning to `COC(=O)C1=CN(c2ccc(F)c(F)c2)C=C(C(=O)OC)C1c1ccc([N+](=O)[O-])cc1`, the inhibition is -12.5% (inactive).

Regarding `C=CCn1c(COc2cccc3cccnc23)nnc1SCC(=O)OC`, the inhibition is 46.5% (active).

For `C[C@H](O)[C@@H]1C(=O)N2CCc3ccc(N4CCOCC4)cc3[C@@H]2C[C@@H]1N(C)C(=O)C(C)(C)C`, the inhibition was 22% (inactive).

In the case of `O=C(NCC1CCCO1)c1cc2c([nH]c3ccccc32)c(-c2ccc(F)cc2)n1` (stereo not drawn), the inhibition is 21% (inactive).

Consider `CC(C)c1ccc(/C=C/C(=O)NCCCN2CCOCC2)cc1`, for which the inhibition is 6.59% (inactive).

As for `COC(=O)c1ccc2nc(-c3ccc(OC)c(OC)c3)c(Cc3ccccc3)n2c1`, the inhibition was 41.4% (active).

For `CCCCNS(=O)(=O)c1ccc(S(=O)(=O)n2cnc3ccccc32)cc1`, the inhibition is -2.84% (inactive).

Turning to `COc1ccc(/C=C(/NC(=O)c2ccccc2)C(=O)Nc2cccc(C(=O)O)c2)cc1`, the inhibition was -5.87% (inactive).

For `CCOc1ccc2[nH]c(=O)c(C(c3nnnn3CCOC)N3CCOCC3)cc2c1` (stereo not drawn), the inhibition was 46% (active).

Consider `CC(=O)NC1CCN(CC(=O)Nc2nccs2)CC1`, for which the inhibition is -3.21% (inactive).

For the compound `COc1ccc(C2c3[nH]c4ccccc4c3CCN2CCCn2cccn2)cc1C` (stereo not drawn), the inhibition was 49.4% (active).

As for `C[N+](C)(C)CCNC(=O)c1cc[n+](Cc2ccccc2)c(/C=N/O)c1`, the inhibition is -22.5% (inactive).

As to `O=S(=O)(Nc1ccccn1)c1cccc(S(=O)(=O)c2ccc(Cl)cc2)c1`, the inhibition was -0.91% (inactive).

In the case of `CCC(C)(C)n1nnnc1C(c1cccs1)N1CCN(c2nc3ccccc3s2)CC1` (stereo not drawn), the inhibition is 5% (inactive).

For the compound `O=C(O)C(F)(F)C(NCc1ccccc1)c1ccccc1` (stereo not drawn), the inhibition is -2.55% (inactive).

For the compound `C=CCCC(=O)Nc1nc(C)c(-c2csc(Nc3ccc(Cl)cc3)n2)s1`, the inhibition was -8.67% (inactive).

For `COc1ccc(NC(=O)CCC(=O)N2CCN(S(=O)(=O)c3ccc(C)cc3)CC2)c(OC)c1`, the inhibition is 2.78% (inactive).

On to `CCOC(=O)CSc1nc2c(c(=O)n(Cc3ccccc3Cl)c(=O)n2C)n1C`, for which the inhibition is -3.76% (inactive).

Turning to `O=C(Cn1nnc(-c2ccccc2)n1)N/N=C/c1ccc(-c2ccc(Cl)cc2)o1`, the inhibition was 28.8% (inactive).

In the case of `COc1cc(S(=O)(=O)N2CCOCC2)ccc1NC(=O)COc1ccc(N(C)S(=O)(=O)c2ccc(C)cc2)cc1`, the inhibition was -8.3% (inactive).

As for `CC1Cc2ccccc2N1CC(=O)Nc1ccc2c(c1)OC(F)(F)O2` (stereo not drawn), the inhibition is -5.99% (inactive).

For the compound `O=C(O)CCc1nc2cc(Cl)ccc2n(Cc2ccccc2)c1=O`, the inhibition was 9.12% (inactive).

As to `Cc1ccc(O)c(NC(=O)c2cc(-c3ccco3)on2)c1`, the inhibition is 5.21% (inactive).

Turning to `COc1ccccc1/C=C/C1=NC(=C\N(C)C)/C(=O)O1`, the inhibition is 54% (active).

As for `CSCCC(NS(=O)(=O)/C=C/c1ccccc1)C(=O)N1CCC(C)CC1` (stereo not drawn), the inhibition was 5.25% (inactive).

As to `CCOC(=O)c1cc(C)sc1NC(=O)C1CCC1`, the inhibition is -7.86% (inactive).

As for `Cc1cccc(CC(=O)Nc2c3c(nn2-c2cccc(Cl)c2)CS(=O)C3)c1` (stereo not drawn), the inhibition was 4.67% (inactive).

As to `CC1=CC2=NC(=O)/C(=C/c3coc4ccccc4c3=O)C(=N)N2O1`, the inhibition is -38.8% (inactive).

Regarding `COCCCNc1nc2ccccc2nc1NS(=O)(=O)c1ccc(F)cc1`, the inhibition was 37.4% (active).

Consider `CC(C)Cn1cnc2c1c(=O)n(CC(=O)NN)c(=O)n2Cc1ccccc1`, for which the inhibition is 3.73% (inactive).

For `C=CCn1c(SCc2nnc(-c3ccccc3)o2)nnc1C(O)c1ccccc1` (stereo not drawn), the inhibition was 5.64% (inactive).

Take `Cc1ccc(CSCC(=O)N(C)CC(=O)Nc2ccc(C)cc2)cc1`: the inhibition is 5.66% (inactive).

Turning to `CCOCCCNC(=O)C(NC(=O)CNC(=O)c1ccccc1)c1ccc(C)cc1` (stereo not drawn), the inhibition is 2.03% (inactive).

Turning to `CCOc1cc(/C=N/NC(=O)c2ccncc2)cc(Br)c1O`, the inhibition is -8.9% (inactive).

For the compound `Cc1cc(C)c2cc(CN(Cc3cccs3)Cc3nnnn3CC3CCCO3)c(=O)[nH]c2c1` (stereo not drawn), the inhibition is -8.71% (inactive).

As to `c1ccc(-c2[nH]ncc2-c2nc3ccccc3[nH]2)cc1`, the inhibition was 44.3% (active).
